High-throughput results deposited in PubChem by National Center for Advancing Translational Sciences (NCATS).
FMDV antiviral – antivirals against foot and mouth disease virus; FMDV antiviral cell-based qHTS; Potency, µM (series often up to 57.9 µM), for the others: top-dose activity change, negative = inhibition, most hits filed as inhibitors; 1.2% of 410,000 active; AID 1159524; calls by dose curve; tested in HEK293T cells; further: read-out not given here; potency means the concentration at half of the fitted maximal effect; nearly all actives have a fitted effect of over 45% in size
AmpC inh detg – AmpC beta-lactamase inhibition with detergent present; P00811; AID 485294; Potency, µM (series often up to 114 µM), for the others: top-dose activity change, negative = inhibition, most hits filed as inhibitors; AmpC hydrolysis of nitrocefin, absorbance 480 nm, 0.01% Triton; 0.041% of 370,000 active;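 further: potency means the concentration at half of the fitted maximal effect; 0% = no-compound wells and -100% = no-enzyme wells; nearly all actives have a fitted effect of over 25% in size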
Target sequence (P00811 whole entry, looked up): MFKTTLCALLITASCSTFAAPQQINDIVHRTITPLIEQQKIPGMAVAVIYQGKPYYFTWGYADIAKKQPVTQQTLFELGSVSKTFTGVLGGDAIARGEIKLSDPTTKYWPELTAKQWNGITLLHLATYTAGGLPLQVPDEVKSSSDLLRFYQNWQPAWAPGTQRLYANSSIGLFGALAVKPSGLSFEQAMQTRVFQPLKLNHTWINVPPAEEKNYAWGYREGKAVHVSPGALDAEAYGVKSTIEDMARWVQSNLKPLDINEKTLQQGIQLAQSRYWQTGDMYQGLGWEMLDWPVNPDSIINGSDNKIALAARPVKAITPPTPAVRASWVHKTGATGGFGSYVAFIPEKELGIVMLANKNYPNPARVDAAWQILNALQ
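AmpC (5.3 nM in the dispensed reagent) in 20 mM phosphate pH 7.0 with 0.01% (detergent screen) or 0.0001% Triton X-100 was preincubated with compounds for 15 min at room temperature. Nitrocefin was then added from an 800 uM solution, and hydrolysis was followed at 480 nm.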
AmpC inh no detg – AmpC beta-lactamase inhibition without detergent | Potency, µM (highest dose often 57.1 µM), for inactives: top-dose activity change, negative = inhibition, usual class: inhibitors | AID 485341 | 0.52% of 330,000 active | AmpC nitrocefin hydrolysis, absorbance 480 nm, 0.0001% Triton | P00811;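 further: potency means the concentration at half of the fitted maximal effect; plate controls were no compound for no effect and no enzyme for full effect; nearly all actives have a fitted effect of over 20% in size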
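20 mM phosphate pH 7.0 + 0.01% (detergent screen) or 0.0001% Triton X-100; 5.3 nM AmpC reagent; cpd preinc 15 min RT; nitrocefin (800 uM stock) to start; A480 q20 s × 4 min; Activity was normalised to no-enzyme and no-compound control wells.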
HCV inh – HCV inhibition. Huh7.5.1 HCVcc-Cre infection, luciferase reporter, 44 h. Potency, µM (titrated, usually from 41.8 µM), without a hit: at the top dose activity change, negative = inhibition, hits mostly inhibitors. 3.4% of 340,000 active; further: potency means the concentration at half of the fitted maximal effect
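Cells seeded at 1,000/well and cultured 4 h, then compounds added followed by HCVcc-Cre virus (~0.5 moi). After 44 h further culture, luciferase substrate was added, plates held 15 min at room temperature, and luminescence read for 15 sec.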
HCMV antiviral – blocks human cytomegalovirus replication. 4.5% of 410,000 active. activity change, negative = inhibition, % at 57.5 µM. AID 1259415. HFF cells, HCMV-luciferase reporter, 72 h; active compounds read low; in the data active means activity change below about -60%; inconclusive means no clear call, values can overlap the other calls; inactive means above about -39%
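HFF cells seeded 16 h at 37C, treated with compounds, infected with luciferase-reporter HCMV at MOI 1 PFU/cell; luciferase read at 72 h post infection, normalized to buffer-only and Salinomycin controls.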
* marks the source's active call; other numbers are inactive results; ? = inconclusive; nt = no result given. Compounds with a hit are over-represented: about 7.3% of the library has one in this group of screens. Unless noted, the call rests on the fitted dose curve; in most records, active means well fitted curve in the direction sought with a large enough effect; inconclusive means small, poorly fitted or top-dose-only effect, or another doubt; inactive means no such curve, though single readings can be large; an effect the other way counts as inactive or inconclusive. Unless noted, on the % scale 0 is the no-effect control and ±100 the full control effect.

SMILES | FMDV antiviral | AmpC inh detg | AmpC inh no detg | HCV inh | HCMV antiviral
COc1ccc(NC(=O)c2cc(F)cc(F)c2)cc1S(=O)(=O)N1CCCCC1 | -25.0% | nt | -23.2% | 10µM* | ?
COc1ccc2cc(C(=O)C3CCCN(Cc4cnc(C)s4)C3)ccc2c1 (stereo not given) | 0.0% | 3.4% | 128.9% | 11.2µM* | -78.4*
O=C(CSc1ccccc1C(=O)O)c1ccc([N+](=O)[O-])cc1 | 23.5% | -8.1% | -33.8% | 2.3% | -6.4
COc1ccc(-c2[nH]ncc2N=Nc2cc(C)cc(C)c2)cc1 | -13.9% | ? | -11.9% | 2.24µM* | 10.3
NS(=O)(=O)c1ccc(CNC(=O)c2cc(=O)[nH]c3ccccc23)cc1 | -2.9% | -6.2% | -5.0% | 13.1% | -26.8
Cc1cc(C(=O)COC(=O)Cc2n[nH]c(=O)c3ccccc23)c(C)n1-c1ccc2c(c1)OCCO2 | ? | -14.6% | -20.7% | -26.7% | -77.1*
CCCCNc1nc2c(S(=O)(=O)c3ccc(C)cc3)nnn2c2ccsc12 | 1.1% | -1.3% | nt | nt | 17.2
O=S(=O)(c1ccc(OCC2CO2)cc1)c1ccc(OCC2CO2)cc1 (stereo not given) | -6.1% | -7.9% | 9.9% | -14.4% | -68.4*
N#Cc1ccc(NC(=O)Nc2cccc(C#N)c2)cc1 | ? | -8.4% | -49.6% | 10µM* | -39.8
CCn1cc(C(=O)NCCc2ccc(C)cc2)c(=O)c2cc(S(=O)(=O)N3CCC(C)CC3)ccc21 | -9.6% | -3.9% | nt | nt | 10.1
O=C(CC[C@H]1O[C@@H](n2cnc3c(NC(=O)c4ccccc4)ncnc32)[C@H](O)[C@@H]1O)NCc1cccs1 | -2.2% | nt | nt | nt | -1.9
COc1ccc(-n2ncc(Cl)c(Cl)c2=O)cc1 | 8.91µM* | -12.9% | -16.8% | 3.55µM* | -100.8*
Cc1nn(C)c(Sc2ccccc2N)c1[N+](=O)[O-] | 41.4% | 2.9% | 26.9% | 1.1% | ?
O=S(=O)(/C(=C/c1ccc(C(F)(F)F)cc1)c1nc2ccccc2[nH]1)c1ccccc1 | ? | -9.0% | -47.5% | 11.2µM* | -103.7*
COc1ccc2nc(-c3ccccc3)cc(C(=O)OCC(=O)N3CCCCC3)c2c1 | -20.6% | ? | 7.5% | ? | -61.9*
COc1ccc2c(c1)c1c(c(=O)n(-c3ccccc3C)c(=O)n1CC(=O)Nc1c(C)cccc1C)n2C | 0.0% | 24.6% | nt | nt | -16.0
CCOc1ccc(S(=O)(=O)NCc2ccncc2)cc1NC(=O)c1ccccc1 | -10.8% | ? | -16.7% | 1.78µM* | -87.5*
NNC(=O)CSc1cccc2cccnc12 | -3.3% | 0.2% | -8.4% | 27.5% | 30.0
COc1ccccc1NC(=O)N(Cc1ccco1)Cc1cc2ccc(C)c(C)c2[nH]c1=O | ? | -13.5% | 5.4% | ? | 46.5
O=S(=O)(Nc1ccc2c3c(cccc13)CC2)c1ccc(F)cc1 | 6.9% | -12.5% | -28.7% | -6.8% | -61.1*
CCCCn1c(N)c(C(=O)OCCOC)c2nc3ccccc3nc21 | -1.0% | -0.7% | 48.5% | 7.2% | -2.9
CC(C)Oc1cccc(-n2c(CCc3c[nH]c4ccc(Br)cc34)nc3ccccc3c2=O)c1 | -29.8% | nt | nt | nt | nt
CC(C)c1ccc(/C=C(\c2nc3ccccc3[nH]2)S(=O)(=O)c2ccccc2)cc1 | 10µM* | ? | -49.8% | 12.6µM* | -101.2*
COc1ccc2oc(C(=O)OCC(=O)NC(=O)c3ccccc3)c(C)c2c1 | -17.4% | -6.6% | -34.4% | 12.9% | ?
COc1ccc(-c2c(-c3ccccc3OC)sc3ccccc23)cc1F | nt | nt | nt | nt | -14.9
COc1ccc2c(c1)c(CC(=O)Nc1ccc(C(C)=O)cc1)c(C)n2C(=O)c1ccc(Cl)cc1 | 18.2% | 0.1% | ? | -28.1% | 18.7
O=C1CC[C@@H](CN(Cc2cccnc2)C2CCN(c3ccc(NC(=O)c4cnccn4)cc3)CC2)N1 | 24.8% | nt | nt | nt | nt
Cc1ccc(C(=O)CSC2=C(C#N)C(c3ccco3)C3=C(CCCC3=O)N2)cc1 (stereo not given) | 0.0% | ? | ? | 25.1µM* | -26.1
